Rows were chosen to be rich in hits. Some 19% of all compounds tested hit in one or more screens of this group.
IL1B secr inh = inhibitors of inflammasome signaling (IL-1 beta secretion); THP-1 LPS/ATP IL-1B secretion, AlphaLISA, 16 h; active compounds read low; activity change, % at 57.5 µM; hit rate 4.7% among 360,000; AID 743279; in the data active means activity change below about -50%; inconclusive means mostly about -30% to -49%; further: on the % scale 0 is the no-effect control and ±100 the full control effect
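THP-1 cells pretreated 1 hr with compounds (up to 57.5 uM final), then stimulated with LPS (250 ng/mL final) plus ATP (1.25 mM final); secreted IL-1B measured by AlphaLISA after 16 hr, decreased signal indicating inhibition.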
TDP1 cell CPT = DT40-hTDP1 cell growth loss with CPT; chicken DT40 Tdp1-/-;hTDP1 cells + 20 nM CPT, ATP luminescence, 48 h; AID 686979; Potency, µM (titrated, usually from 46.2 µM), for inactives: top-dose activity change, negative = growth inhibition, usual class: inhibitors; hit rate 12% among 420,000; further: potency means the concentration at half of the fitted maximal effect; on the % scale 0 is the no-effect control and ±100 the full control effect; nearly all actives have a fitted effect of over 55% in size
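Cell growth measured by CellTiter-Glo luminescence after a minimum 48 h, 37 C compound exposure with 20 nM CPT in Tdp1-knockout DT40 cells stably expressing hTDP1, seeded 400/well; qHTS titration format.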
TDP1 cell noCPT = qHTS for Inhibitors of human tyrosyl-DNA phosphodiesterase 1 (TDP1): qHTS in cells in absence of CPT. DT40 Tdp1-/- hTDP1 cells, no CPT, ATP luminescence, 48 h. Potency, µM (titrated, usually from 46.2 µM), for inactives: at the top dose activity change, negative = growth inhibition, actives largely listed as inhibitors. hit rate 15% among 420,000; further: potency means the concentration at half of the fitted maximal effect; on the % scale 0 is the no-effect control and ±100 the full control effect; nearly all actives have a fitted effect of over 55% in size
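Cells were dispensed at 400 per well, compounds added by pin tool, plates incubated ≥48 hr at 37 °C, then CellTiter-Glo added for 30 min at room temperature before luminescence reading. Line: DT40 Tdp1-/- complemented with hTDP1; camptothecin omitted.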
BCR signal inh = blocks chronic active B-cell receptor signaling; Potency, µM (series often up to 46.1 µM), for the others: top-dose activity change, negative = inhibition, usual class: inhibitors; AID 493014; ABC-DLBCL IkBa-CBG/CBR reporter, luminescence ratio, 4 h; hit rate 0.05% among 340,000; active means well fitted inhibition curve with a large enough effect in the signal ratio, with a control signal flat, not every such curve was filed as active; inconclusive means small, poorly fitted or top-dose-only effect, or effect the other way, or a change in a side signal; the % refers to the signal ratio;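 further: potency means the concentration at half of the fitted maximal effect; plate controls were basal doxycycline-induced cells for no effect and cells given 10 µM MG132 for full effect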
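TMD8 human ABC-DLBCL cells with doxycycline-inducible IκBα–green luciferase fusion and unfused red luciferase, in 0.5% FBS medium; compounds up to 46 uM, 4 h at 37C. Green/red luminescence ratio, filter-overlap corrected, fitted to concentration-response curves.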
SW480 rerep = DNA re-replication induction in SW480 cells; SW480 DNA re-replication, Hoechst DNA content imaging, 48 h; Potency, µM (highest dose often 46.1 µM), inactives show top-dose re-replication activation, usual class: activators; hit rate 1.8% among 340,000; AID 624297; further: potency means the concentration at half of the fitted maximal effect; % of control where 0% means no effect; nearly all actives have a fitted effect of over 55% in size
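Readout is total intensity of Hoechst-stained nuclei, excited at 405 nm and collected at 500-530 nm. Compound treatment lasted 48 hr at 37 C in 5% CO2 before staining.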
MCF10A rereplic = DNA re-replication induction in MCF 10a cells | MCF 10A DNA re-replication, Hoechst nuclear intensity, 48 h | Potency, µM (highest dose often 46.1 µM), inactives show at the highest dose activity, positive = re-replication, hits mostly activators | hit rate 2.9% among 350,000; further: potency means the concentration at half of the fitted maximal effect; % of control where 0% means no effect; nearly all actives have a fitted effect of over 50% in size
An asterisk follows results filed as active; ? = inconclusive; / = not tested or not shown; [ ] = another dose, or the depositor's remark. Unless noted, the call rests on the fitted dose curve; in most records, active means well fitted curve in the direction sought with a large enough effect; inconclusive means small, poorly fitted or top-dose-only effect, or another doubt; inactive means no such curve, though single readings can be large; an effect the other way counts as inactive or inconclusive.

SMILES | IL1B secr inh | TDP1 cell CPT | TDP1 cell noCPT | BCR signal inh | SW480 rerep | MCF10A rereplic
CN1C(=O)[C@H]2[C@@H](c3ccccc3)N[C@]3(CCCN(Cc4ccc(F)cc4)C3=O)[C@H]2C1=O | ? | -4.0% | -23.3% | / | / | /
COc1ccc(N2CCN(C(CNC(=O)C(=O)NCCC3=CCCCC3)c3ccco3)CC2)cc1 (centres undefined) | 8.2 | ? | ? | 0.3% | 9.6% | 14.9%
O=C(/C=C/c1ccc(F)cc1)N1CCCc2ccccc21 | ? | ? | 18.4µM* | -4.4% | 8.2% | 28.6%
OCCN1CCN(Cc2ccc3c(c2)CN(Cc2cccc4ncccc24)CCO3)CC1 | / | 11.5%[9.04 µM] | ? | / | / | /
CCOC(=O)c1c(NC(=O)C2CCCCC2C(=O)O)sc2c1CCCCC2 (centres undefined) | 29.2 | -0.2% | -2.2% | ? | -3.8% | ?
O=C(Nc1ccc(Cl)cc1)c1cccc(S(=O)(=O)Nc2ccccn2)c1 | 0.0 | -27.9% | -20.9% | ? | -8.6% | 0.2%
CC(C)CCNC(=O)C(=O)Nc1ccc2c(c1)N(S(=O)(=O)c1cccs1)CCC2 | 62.8 | 5.17µM* | 3.66µM* | ? | ? | ?
COc1cc(Cl)c(C)cc1NC(=O)CSC1=NCCS1 | ? | ? | ? | -1.6% | -3.9% | 27.0%
O=C1CC(c2ccc3c(c2)OCO3)c2cc3c(cc2N1)OCCO3 (centres undefined) | -22.8 | ? | ? | ? | -1.2% | -1.2%
COCCNC(=O)C1CCCN(C(=O)c2cc(-c3ccccc3)cs2)CC1 (centres undefined) | 18.3 | -18.6% | -16.0% | / | / | /
CCOC(=O)C1(CCCc2ccccc2)CCN(C2CCSCC2)CC1 | 14.2 | 16.4µM* | 13µM* | ? | ? | 9.3%
CN(C)S(=O)(=O)c1cccc(NC(=O)COc2ccc(C(=O)c3ccccc3)cc2)c1 | -25.4 | 18.4µM* | 16.4µM* | -9.4% | -1.4% | ?
COCCNc1nc(Nc2ccc(C)cc2C)c2sc(-c3ccccc3)cc2n1 | -24.6 | 25.9µM* | 18.4µM* | / | / | /
CC(C)(C)C(=O)COc1ccccc1[N+](=O)[O-] | -16.0 | 14.6µM* | ? | -3.6% | -6.6% | -0.4%
CCCc1nc2nc(C)c(NS(=O)(=O)c3ccc(C4CCCCC4)cc3)c(=O)n2[nH]1 | 18.3 | 6.8% | -7.0% | ? | 0.5% | 20.7%
O=[N+]([O-])c1ccc(O)c(/C=N/NC(=S)Nc2ccc(Cl)cc2Cl)c1 | 118.8 | 16.4µM* | 20.6µM* | ? | ? | 23.2%
c1ccc(C(c2ccccc2)c2noc(CN3CCN(C4CCCC4)CC3)n2)cc1 | -14.6 | ? | 20.6µM* | ? | -4.3% | 25.6%
CCOC(=O)Cc1csc(NC(=O)c2cccc(OC)c2)n1 | -0.3 | -29.4% | ? | ? | -4.6% | -5.9%
COC(=O)c1c(-c2ccc(Cl)cc2)noc1N1CCN(c2cccc(OC)c2)CC1 | / | 16.4µM* | 5.8µM* | / | / | /
Cc1c(C)n(Cc2ccccc2)c2ccc(C(=O)NCc3ccccc3F)cc12 | / | 18.4µM* | 18.4µM* | / | / | /
COC(=O)[C@]12CCCCC=C1N(Cc1ccc3c(c1)OCO3)C(=O)[C@H](CC(=O)N1CCN(C(=O)C3CC3)CC1)C2 | -2.8 | ? | ? | / | / | /
O=C(CSc1nc2ccccc2c(=O)n1Cc1ccco1)c1ccccc1 | -10.8 | 16.4µM* | 20.6µM* | ? | -1.3% | ?
COc1ccc(C(=O)NCCc2nc3ccccc3[nH]2)cc1 | / | -18.7% | -2.6% | / | / | /
COc1ccc(N2CCN(C(c3cccs3)C(C)NC(=O)C(=O)N3CCCC3)CC2)cc1 (centres undefined) | 25.7 | 16.4µM* | ? | 0.0% | 0.3% | 8.2%
Cc1cc(C)c(C(=O)/C=C/c2cccc3ccccc23)c(=O)[nH]1 | -84.9* | 16.4µM* | 9.2µM* | ? | 23.1µM* | 16.4µM*
